Z-score and composite z-score data for ten compounds are collected here from PubChem BioAssay.

Several values for one entry are separate records, joined by “and”; a condition that tells them apart may be missing. Identical values can stand only once. Activity calls are given as the source filed them.

A short description of experiment [1]: optical density shifts of acrAB sulA E. coli – strain DRC41, OD650, 48 h, E. coli filamentation inducer project, primary screen (AID 1152).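 Further: E. coli MC1000 strain DRC41 lacking acrAB efflux pump and sulA.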 To be noted: higher = more signal, called active from +8 up or from −8 down.
A short description of experiment [2]: probe aLefty1 binding on compound microarray – biochemical, small-molecule microarray, 635/667 nm fluorescence, primary screen (AID 1153).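 Further: score merges spot fluorescence with signal-to-noise ratio from the scanned slide images.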 To be noted: higher = more signal.
Experiment [3] can be described thus: plasmodial surface anion channel blockers, osmotic lysis – cell-based, P. falciparum Indochina, OD700, 1 h, primary screen (AID 1154). To be noted: P. falciparum Indochina infected RBC osmotic lysis, higher = more signal, called active from +8 up or from −8 down.
Experiment [4] is described as follows: plasmodial surface anion channel blockers, osmotic lysis – cell-based, P. falciparum Indochina, OD700, 2 h, primary screen (AID 1155).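 Further: lysis reports solute entry through the parasite surface anion channel PSAC.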 To be noted: P. falciparum Indochina infected erythrocytes, higher = more signal, called active from +8 up or from −8 down.
A short description of experiment [5]: changes in parasitized red cell lysis, either direction – P. falciparum Indochina, OD700, 3 h, PSAC antagonist project, primary screen (AID 1156). To be noted: P. falciparum-infected erythrocytes, osmotic lysis, higher = more signal, called active from +8 up or from −8 down.
Experiment [6] can be described thus: plasmodial surface anion channel blockers, osmotic lysis – cell-based, P. falciparum Indochina, OD700, 18 h, primary screen (AID 1157). To be noted: P. falciparum Indochina infected erythrocytes, osmotic lysis OD700, 18 h; higher = more signal, called active from +8 up or from −8 down.
Experiment [7] can be described thus: S6 kinase pathway phospho-S6 level changes – cell-based, A549, cytoblot, luminescence, serum-stimulated, primary screen (AID 1158).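 Further: serum-stimulated A549 lung adenocarcinoma cells; signal is phosphorylated S6 detected by cytoblot immunostaining with HRP secondary.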 The settings on record: 5 h, higher = more signal.
Experiment [8] deals with NADPH oxidase 2 (Homo sapiens) (UniProt P04839). The experiment in a line: compounds shifting NOX2 Amplex Red fluorescence – cell-based, HEK293-NOX2, PMA-stimulated, NOX inhibitor project, primary screen (AID 1159). Further: test concentration not given here. The settings on record: 45 min, higher = more signal, called active from +8 up or from −8 down.
The target of experiment [9] is NADPH oxidase 4 (Homo sapiens) (UniProt Q9NPH5). As to the kind of experiment: compounds shifting NOX4 Amplex Red fluorescence – cell-based, HEK293-NOX4, tetracycline-induced, NOX inhibitor project, primary screen (AID 1160). The settings on record: HEK293-NOX4, Amplex Red H2O2 fluorescence, 45 min; higher = more signal, called active from +8 up or from −8 down.
Experiment [10] has as its target NADPH oxidase 5 (Homo sapiens) (UniProt Q96PH1). The experiment in a line: compounds shifting NOX5 Amplex Red fluorescence – cell-based, HEK293-NOX5, NOX inhibitor project, primary screen (AID 1161). The settings on record: HEK293-NOX5, ionomycin, 45 min, higher = more signal.

Chain of NADPH oxidase 2 (Homo sapiens) (P04839 whole entry, looked up): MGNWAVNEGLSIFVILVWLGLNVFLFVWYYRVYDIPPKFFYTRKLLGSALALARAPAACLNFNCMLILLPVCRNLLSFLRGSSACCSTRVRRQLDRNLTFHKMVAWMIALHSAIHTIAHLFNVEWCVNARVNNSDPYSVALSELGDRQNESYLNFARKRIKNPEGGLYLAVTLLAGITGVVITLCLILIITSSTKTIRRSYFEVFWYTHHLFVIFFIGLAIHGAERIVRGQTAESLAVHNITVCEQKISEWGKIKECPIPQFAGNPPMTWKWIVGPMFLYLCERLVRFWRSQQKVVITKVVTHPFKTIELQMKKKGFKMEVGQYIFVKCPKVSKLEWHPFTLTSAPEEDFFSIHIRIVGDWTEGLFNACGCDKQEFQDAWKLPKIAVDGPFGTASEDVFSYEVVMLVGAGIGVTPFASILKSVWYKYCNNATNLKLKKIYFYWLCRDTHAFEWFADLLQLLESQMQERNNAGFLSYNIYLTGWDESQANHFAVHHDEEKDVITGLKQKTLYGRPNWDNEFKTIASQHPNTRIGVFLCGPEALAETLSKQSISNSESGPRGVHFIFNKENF
Chain of NADPH oxidase 5 (Homo sapiens) (Q96PH1 whole entry, looked up): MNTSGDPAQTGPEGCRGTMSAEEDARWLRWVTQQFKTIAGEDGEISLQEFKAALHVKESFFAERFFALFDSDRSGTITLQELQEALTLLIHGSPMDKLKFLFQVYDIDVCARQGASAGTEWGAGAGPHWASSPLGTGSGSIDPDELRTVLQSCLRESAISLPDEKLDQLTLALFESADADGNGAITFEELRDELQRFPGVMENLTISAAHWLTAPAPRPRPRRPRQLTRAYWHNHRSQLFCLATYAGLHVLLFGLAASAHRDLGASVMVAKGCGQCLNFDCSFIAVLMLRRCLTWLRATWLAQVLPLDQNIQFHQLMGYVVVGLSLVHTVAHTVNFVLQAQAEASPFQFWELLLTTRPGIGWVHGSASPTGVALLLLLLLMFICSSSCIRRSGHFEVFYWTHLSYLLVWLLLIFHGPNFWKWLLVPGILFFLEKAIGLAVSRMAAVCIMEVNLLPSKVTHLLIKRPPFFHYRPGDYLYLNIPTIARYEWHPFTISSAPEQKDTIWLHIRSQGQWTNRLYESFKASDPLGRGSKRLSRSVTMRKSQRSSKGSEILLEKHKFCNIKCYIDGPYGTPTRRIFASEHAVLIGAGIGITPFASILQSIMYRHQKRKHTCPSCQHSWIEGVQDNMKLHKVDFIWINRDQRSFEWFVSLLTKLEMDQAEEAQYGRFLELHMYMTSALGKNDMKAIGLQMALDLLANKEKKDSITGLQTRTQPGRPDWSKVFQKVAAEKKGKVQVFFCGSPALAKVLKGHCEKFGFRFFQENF
Chain of NADPH oxidase 4 (Homo sapiens) (Q9NPH5 whole entry, looked up): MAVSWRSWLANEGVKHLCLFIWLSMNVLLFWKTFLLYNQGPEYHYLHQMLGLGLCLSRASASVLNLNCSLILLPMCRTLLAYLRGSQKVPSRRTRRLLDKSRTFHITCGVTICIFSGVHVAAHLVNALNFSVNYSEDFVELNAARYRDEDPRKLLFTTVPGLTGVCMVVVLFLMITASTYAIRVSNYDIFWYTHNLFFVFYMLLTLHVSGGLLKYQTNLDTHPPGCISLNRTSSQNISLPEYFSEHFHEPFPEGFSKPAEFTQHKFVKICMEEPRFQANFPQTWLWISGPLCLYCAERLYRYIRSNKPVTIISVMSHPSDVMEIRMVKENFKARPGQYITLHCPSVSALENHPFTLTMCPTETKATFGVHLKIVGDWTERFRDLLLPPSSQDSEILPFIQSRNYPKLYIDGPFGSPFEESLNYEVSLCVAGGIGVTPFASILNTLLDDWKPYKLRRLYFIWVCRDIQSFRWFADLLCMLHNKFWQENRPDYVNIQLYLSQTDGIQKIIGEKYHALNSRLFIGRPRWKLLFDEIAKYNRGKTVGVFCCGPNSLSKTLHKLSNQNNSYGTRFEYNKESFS

As to `C=C[C@H](C)[C@@H](O)c1ccc(OCCO)cc1`, the z-score is -0.454 (inactive) and -0.0821 (inactive) in experiment [1]; 0.92 (inactive) and 1.14 (inactive) in [3]; 0.613 (inactive) and 0.0956 (inactive) in experiment [4]; -0.642 (inactive) and -0.202 (inactive) in [5]; 0.232 (inactive) and 0.252 (inactive) in experiment [6]; -0.248 and -0.5 in [7]. Besides, the z-score is 0.149 (inactive) and -0.758 (inactive) in experiment [8]; 0.101 (inactive) and -0.0609 (inactive) in experiment [9]; 0.297 and 0.492 in [10]. Besides, in experiment [2], the composite z-score is -0.235 and -0.146.
For `C=CCN(CCCCC)C(=O)C(c1cccs1)N(C(=O)/C=C\C(=O)O)c1ccc(CCO)cc1` (stereo not given), the z-score is 0.539 (inactive) and 0.137 (inactive) in experiment [1]; 0.0722 (inactive) and -0.629 (inactive) in experiment [3]; 0.181 (inactive) and -0.255 (inactive) in [4]; -0.533 (inactive) and -0.741 (inactive) in experiment [5]; 0.0113 (inactive) and 0.0094 (inactive) in experiment [6]; 0.0901 and -0.111 in [7]. Also, the z-score in experiment [8] is 0.259 (inactive) and -0.0131 (inactive); in [9], -0.6 (inactive) and -0.665 (inactive); in experiment [10], 0.614 and 0.19. For the same compound, the composite z-score in experiment [2] is -0.147 and -0.15.
As to `CCOC(=O)[C@H](Cc1ccccc1)NC(=O)CCC1CC(OC(=O)NCc2cccc3ccccc23)CC2(CCCC(COC(=O)NCCCN3CCCC3=O)O2)O1` (stereo not given in full), the z-score in experiment [1] is -0.0133 (inactive); in experiment [3], -0.532 (inactive); in [4] it was -0.874 (inactive); in [5] it was -2.17 (inactive); in experiment [6], -0.685 (inactive); in [7] it was -0.46. For the same compound, the z-score in experiment [8] is 1.09 (inactive); in experiment [9], 0.487 (inactive); in experiment [10] it was -0.609. The compound further came in with a composite z-score in experiment [2] of 0.0371.
With `C=CCN(C(=O)C1N(CCCCCCO)C(=O)C2C(C(=O)O)C3C=CC21O3)c1ccc(OC)cc1` (stereo not given), the z-score is 2.17 (inactive) and 0.932 (inactive) in [1]; 0.12 (inactive) and -0.718 (inactive) in [3]; -1.31 (inactive) and 0.0039 (inactive) in experiment [4]; -0.398 (inactive) and -0.196 (inactive) in experiment [5]; -1.43 (inactive) and -0.157 (inactive) in experiment [6]; 0.441 and -0.173 in experiment [7]. Also, the z-score is 0.846 (inactive) and 0.381 (inactive) in experiment [8]; -0.0568 (inactive) and -0.682 (inactive) in [9]; 1.3 and 0.105 in experiment [10]. In addition, in [2], the composite z-score was 0.153 and 0.659.
As to `C=CCN(CCCC)C(=O)C(c1cccs1)N(C(=O)/C=C\C(=O)O)c1c(Cl)cccc1CO` (stereo not given), the z-score is 0.518 (inactive) and 0.0558 (inactive) in [1]; 0.111 (inactive) and 0.897 (inactive) in [3]; -0.0165 (inactive) and -0.14 (inactive) in experiment [4]; -0.38 (inactive) and 0.0904 (inactive) in experiment [5]; 0.113 (inactive) and 0.283 (inactive) in [6]; 1.21 and 0.596 in [7]. Further, the z-score was 0.148 (inactive) and 0.256 (inactive) in [8]; -0.319 (inactive) and -0.507 (inactive) in experiment [9]; 0.16 and 0.227 in [10]. In addition, the composite z-score in [2] is -0.148 and -0.0099.
In the case of `CC(C)=NOC[C@@H](O)COCc1ccco1`, the z-score was 0.534 (inactive) in experiment [1]; 0.159 (inactive) in [3]; 0.365 (inactive) in experiment [4]; -0.0924 (inactive) in experiment [5]; 0.0967 (inactive) in experiment [6]; 0.566 in experiment [7]. Also, the z-score was 0.0371 (inactive) in experiment [8], 0.0915 (inactive) in experiment [9] and 0.125 in experiment [10]. Further, the composite z-score in experiment [2] came out at 0.843.
As for `CC(CO)N1C(=O)[C@@H]2C3C(=O)OCCC=C[C@H]3OC23C=CCN(c2ccc4ccccc4c2)C(=O)[C@@H]13` (stereo not given in full), the z-score in experiment [1] was -0.562 (inactive) and -0.929 (inactive); in [3], 3.31 (inactive) and 4.57 (inactive); in [4], 1.28 (inactive) and 0.577 (inactive); in experiment [5], 1.18 (inactive) and 0.724 (inactive); in [6], 0.652 (inactive) and 0.282 (inactive); in experiment [7] it was -0.631 and -0.363. Further, the z-score in experiment [8] is 1.68 (inactive) and 1.25 (inactive); in [9] it was 0.411 (inactive) and 1.05 (inactive); in [10] it was 2.69 and 2.08. In experiment [2], the composite z-score is -0.0015 and -0.673.
`C=C[C@@H](OC)[C@H](O)c1ccc(OC)c(O)c1`: the z-score in experiment [1] is 0.232 (inactive) and 1.81 (inactive); in experiment [3] it was 0.61 (inactive) and -0.257 (inactive); in experiment [4], 0.436 (inactive) and -1.63 (inactive); in experiment [5], -0.28 (inactive) and -1.54 (inactive); in [6], 0.328 (inactive) and -2.34 (inactive); in experiment [7], 0.138 and 0.185. The z-score in experiment [8] is -2.35 (inactive) and -2.11 (inactive); in experiment [9] it was -0.998 (inactive) and -1.12 (inactive); in [10], -1.51 and -0.778. Further, in [2], the composite z-score was 0.235 and -0.328.
Consider `CC(CO)N1C(=O)[C@@H]2C3C(=O)OCCC=C[C@H]3OC23C=CCN(c2ccc(Cl)cc2)C(=O)[C@@H]13` (stereo not given in full), for which the z-score is -0.0529 (inactive) and -0.655 (inactive) in experiment [1]; 0.725 (inactive) and 3.92 (inactive) in experiment [3]; 1.02 (inactive) and 0.352 (inactive) in experiment [4]; 0.741 (inactive) and 0.968 (inactive) in [5]; 0.817 (inactive) and 0.0372 (inactive) in experiment [6]; -0.7 and -0.574 in [7]. The z-score in experiment [8] is 1.59 (inactive) and 1.47 (inactive); in experiment [9], 1.03 (inactive) and 1.11 (inactive); in experiment [10], 2.46 and 2.5. Further, in experiment [2], the composite z-score is -0.142 and 0.422.
Consider `COC(=O)[C@@]1(Cc2ccc(OC)cc2)[C@H]2c3cc(C(=O)N(C)C)n(Cc4ccc(O)c(OC)c4)c3C[C@H]2CN1C(=O)c1ccccc1`, for which the z-score was -0.583 (inactive) and -1.09 (inactive) in [1]; 7.35 (inactive) and 6.71 (inactive) in experiment [3]; 0.45 (inactive) and 1.11 (inactive) in experiment [4]; 2.07 (inactive) and 1.63 (inactive) in [5]; 0.642 (inactive) and 1.38 (inactive) in [6]; 0.217 and 0.749 in [7]. Besides, the z-score in experiment [8] is -1.99 (inactive) and 0.285 (inactive); in experiment [9], -6.68 (inactive) and 1.16 (inactive); in experiment [10] it was -5.69 and -0.509. The composite z-score in [2] is 0.0913 and 0.661.
